Records with an inconclusive call do not appear. Unmarked numbers belong to inactive results. Active and inactive are the calls of the source. Calls come from the whole dose curve; as a rule, active = well fitted curve in the direction sought with a large enough effect; inconclusive = small, poorly fitted or top-dose-only effect, or another doubt; inactive = no such curve, though single readings can be large; an effect the other way counts as inactive or inconclusive.
assay: HepG2 cells viability qHTS for Zika virus inhibitors (AID 1347168); settings: Zika counter-screen; series mostly up to 45.9 µM; activity change, negative = cytotoxicity: at the top concentration
Summary of the method: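 To flag cytotoxic protease inhibitors, viability is measured by ATP-dependent luminescence (CellTiter Glo) after cells attached overnight receive compound for 24 to 48 hours in DMEM with 4% FBS.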
% is set by controls: 0 for no effect and ±100 for the full control effect; potency is the fitted concentration of half-maximal effect.

Compound | activity change, negative = cytotoxicity | Potency
C[C@H]1COc2c(N3CCN(C)CC3)c(F)cc3c(=O)c(C(=O)O)cn1c23 | -8.89% | 
CNC(=O)c1cccc(-c2ccc3c(N4CCOC[C@H]4C)nc(N4CCOC[C@H]4C)nc3n2)c1 | -6.11% | 
CCCCCCCCc1ccc(CCC(N)(CO)CO)cc1 |  | 26.2 µM (active)
CN[C@@H]1C[C@H]2O[C@@](C)([C@H]1OC)n1c3ccccc3c3c4c(c5c6ccccc6n2c5c31)C(=O)N[C@H]4O |  | 10.4 µM (active)
Cc1ccc(-n2[nH]c(C)c(N=Nc3cccc(-c4cccc(C(=O)O)c4)c3O)c2=O)cc1C | -15.1% | 
c1cc(N[C@@H]2CCNC2)nc(-c2cnc3ccc(-c4cn[nH]c4)cn23)c1 | -12.4% | 

assay: Tertiary RLuc qRT-PCR qHTS assay for Zika virus inhibitors (AID 1347169); settings: infected Vero cells, reporter luminescence, 48-72 h; series mostly up to 45.9 µM; activity change, negative = inhibition: at the top concentration; note: nearly all actives have a fitted effect of over 55% in size; for activity change, negative = inhibition: top concentration of the series differs between compounds
Summary of the method: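 Orthogonal cell-based infection assay using recombinant ZIKV-RLuc (Cambodian) in Vero cells; compound added prior to virus at MOI 1-2. Incubation lasts 48-72 hrs at 37 degrees C before live-cell Renilla substrate is added and luminescence measured.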

Compound | activity change, negative = inhibition | Potency
C[C@H]1COc2c(N3CCN(C)CC3)c(F)cc3c(=O)c(C(=O)O)cn1c23 | -5.95% | 
CN(C)CC(=O)N1CCC(c2ccc(NC(=O)c3ncc(C#N)[nH]3)c(C3=CCCCC3)c2)CC1 | 14% | 
CCCCCCCCc1ccc(CCC(N)(CO)CO)cc1 |  | 16.5 µM (active)
O=c1c(O)c(-c2ccc(O)c(O)c2)oc2cc(O)ccc12 | 36.9% [at 14.8 µM] | 
CC(C)c1cc(C(C)C)c(CC(=O)NS(=O)(=O)Oc2c(C(C)C)cccc2C(C)C)c(C(C)C)c1 |  | 5.87 µM (active)
c1cc(N[C@@H]2CCNC2)nc(-c2cnc3ccc(-c4cn[nH]c4)cn23)c1 | -14.3% | 
